# Several values for one entry are separate records, joined by “and”; a condition that tells them apart may be missing. Equal values may be shown once. Activity calls are given as the source filed them.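 How the source made its calls, unless noted: active means compounds whose cell count with miR-34 switched on is under 0.7 times the count with it off; inactive means the rest.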
# Legend:
# [1] = stimulators of nuclear beta-catenin in C2C12, primary screen, imaging, WNT3A-conditioned medium, mouse C2C12, NPC library (AID 1117326; in the data active means nuclear beta-catenin stimulation mostly above about 4.2%, no sharp cut-off; inactive means mostly below about 10%); conditions: stronger effect = higher value
# [2] = stimulators of insulin release from INS-1E, primary screen, cell-based, 5 mM glucose, NPC library (AID 1117329;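 active means compound raises insulin release from rat beta cells at 5 mM glucose, no numeric limit stated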); conditions: rat INS-1E insulin secretion, at 10 µM, stronger effect = higher value
# [3] = growth inhibition of GSK3B-pretreated HCT116 cells – cell-based, CellTiter-Glo, 0.2 to 20 µM (AID 1117336;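 active means compounds lowering colon cancer cell viability after pretreatment blocking the GSK3B kinase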); conditions: HCT116 viability after GSK3B inhibitor, at 20 µM, stronger effect = higher value
# [4] = inhibition of endothelial tube formation, primary screen, imaging, VEGF stimulated, CD31 staining, tube area, NPC library (AID 1117340;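 active means compound that reduces growth-factor-driven endothelial tube area in a mixed cell culture, no cutoff stated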); conditions: VEGF-stimulated ADSC/ECFC co-culture, at 10 µM, stronger effect = higher value
# [5] = glucagon-like peptide 1 release enhancers, primary assay, NCI-H716 cell line, NPC library (AID 1117341;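 active means compound raises GLP1 secretion from the human gut endocrine cells, with no numeric limit stated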); conditions: NCI-H716 cells, at 10 µM, stronger effect = higher value
# [6] = HCT116 colon cancer cell growth inhibition, primary screen, CellTiter-Glo luminescence, NPC library (AID 1117342;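 active means compounds that lower survival of HCT116 colon cancer cells in the luminescence readout, no numeric limit stated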); conditions: at 20 µM (top of the series)
# [7] = CellTiter-Glo luminescent readout of SW480 viability loss, NPC library primary (AID 1117343;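 active means compounds that lower viability of the colon cancer cells in the luminescence readout, with no numeric limit stated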); conditions: CellTiter-Glo luminescence; at 20 µM (top of the series) unless noted
# [8] = decreased DLD-1 cellular survival, CellTiter-Glo luminescent readout, NPC compound collection, primary HTS (AID 1117346;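 active means compounds that lower survival of DLD-1 colon cancer cells in the luminescence readout, no cutoff given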); conditions: DLD-1 viability, CellTiter-Glo luminescence; at 20 µM (top of the series)
# [9] = differential killing of epithelial or mesenchymal cells, primary screen, imaging, PC-3E GFP, TEM4-18 mCherry, co-culture (AID 1345086;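 active means compounds killing one labelled cell type while sparing the other, by normalised counts and ratio limits, not self-fluorescent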;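 on all read-outs here: cells exposed to compound for 72 h before imaging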;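 on red/green cell ratio (normalised): normalised mesenchymal count divided by normalised epithelial count so high means epithelial killing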); conditions: imaging cell counts, at 1 µM; for red/green cell ratio (normalised): actives lie on both sides, counts scaled to control wells, 1 = unselective
# [10] = sensitizers of A549 cells to miR-34 induction, primary screen, imaging, A549 dox-inducible miR-34, nuclei and caspase counts (AID 1347080); conditions: A549 miR-34 inducible, Hoechst nuclei count, 48 h
# [11] = molecular target: NAD(+) hydrolase SARM1 (Homo sapiens) (UniProt Q6SZW1); test: SARM1 TIR NADase inhibitors, cell lysate, NAD-Glo luminescence (AID 1508614;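 active means compound whose remaining NAD level is above about 45 nM, limit read from the data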); conditions: SAM-TIR HEK293T lysate NADase, at 1 µM, stronger effect = higher value
# Sequence of NAD(+) hydrolase SARM1 (Homo sapiens) (Q6SZW1 whole entry, looked up): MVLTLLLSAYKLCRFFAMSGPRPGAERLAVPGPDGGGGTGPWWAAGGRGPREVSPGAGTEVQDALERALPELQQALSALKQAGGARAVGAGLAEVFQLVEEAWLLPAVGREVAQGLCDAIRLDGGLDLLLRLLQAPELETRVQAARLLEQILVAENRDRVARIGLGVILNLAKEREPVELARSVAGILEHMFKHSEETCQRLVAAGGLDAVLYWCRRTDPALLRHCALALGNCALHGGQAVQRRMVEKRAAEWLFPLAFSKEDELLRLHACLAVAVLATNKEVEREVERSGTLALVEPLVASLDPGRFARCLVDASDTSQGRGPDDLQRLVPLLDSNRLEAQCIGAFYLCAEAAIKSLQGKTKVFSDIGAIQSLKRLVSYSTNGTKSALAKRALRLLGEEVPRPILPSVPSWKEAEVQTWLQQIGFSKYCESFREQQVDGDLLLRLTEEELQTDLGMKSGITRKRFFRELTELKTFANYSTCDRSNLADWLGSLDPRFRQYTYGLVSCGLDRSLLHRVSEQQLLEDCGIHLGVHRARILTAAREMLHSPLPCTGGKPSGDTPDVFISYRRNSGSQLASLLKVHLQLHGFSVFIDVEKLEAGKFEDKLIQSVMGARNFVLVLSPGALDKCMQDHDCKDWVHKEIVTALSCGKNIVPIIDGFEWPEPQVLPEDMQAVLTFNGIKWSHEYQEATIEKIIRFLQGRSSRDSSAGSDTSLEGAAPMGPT
# [12] = hESC survival regulators, cell-based (AID 493140; call rule not given here;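 further: cells exposed to compounds for four days before counting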); conditions: human embryonic stem cell survival screen; stronger effect = higher value
# [13] = liver-stage malaria parasite growth inhibition, primary screen, cell-based, HepG2, luciferase luminescence, HepG2 viability (AID 624349; in the data active means parasite load remaining mostly below about 12%, no sharp cut-off; inactive means mostly above about 10%;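 further: 100% = mean of DMSO negative control wells on the same plate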); conditions: P. berghei liver stage in HepG2, luciferase luminescence, concentration not given here; parasite load remaining: stronger effect = lower value; viability: measured here: HepG2 viability without parasites
# [14] = survival rescue of mitochondrial mutant cells in low glucose, primary screen, MELAS cybrids, Rieske KO mouse fibroblasts, CellTiter-Glo (AID 1508586;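 active means mean z-score across replicates of 1.96 or higher in either the MELAS or the Rieske mutant cell line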;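 further: z relative to plate mean and SD of compound and empty wells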)
# [15] = measured here: epithelial PC-3E GFP cell survival
# [16] = measured here: mesenchymal TEM4-18 mCherry cell survival
# [17] = stronger effect = lower value, cell number ratio, induced over uninduced
# [18] = measured here: relative caspase fold change +Dox/-Dox
# [19] = measured here: total cells with miR-34 induction, stronger effect = lower value
# [20] = measured here: total cells without miR-34 induction
# [21] = MELAS cybrid survival, CellTiter-Glo 48 h, stronger effect = higher value
# [22] = Rieske KO mouse fibroblast survival, CellTiter-Glo 72 h
structure (smiles),measurement,setting,value
CCCCC(CC)COc1ccc(-c2nc(-c3ccc(OC)cc3)nc(-c3ccc(OCC(CC)CCCC)cc3O)n2)c(O)c1 (configuration not stated),nuclear beta-catenin stimulation,[1]; at 10 µM,-1% (inactive)
same,nuclear beta-catenin stimulation,"[1]; stimulation, at 2 µM",2%
same,insulin secretion stimulation,[2],0.7% (inactive)
same,viability decrease,[3],4.7% (inactive)
same,tube area decrease,[4],2.9% (inactive)
same,GLP1 secretion stimulation,[5],-2.3% (inactive)
same,inhibition of viability,[6],-5.3% (inactive)
same,viability decrease (inhibition),[7],-1.3% (active)
same,viability decrease (inhibition),[8],-8.3% (inactive)
same,red/green cell ratio (normalised),[9],0.89 (inactive)
same,normalised cell number,[9]; [15],1.25
same,normalised cell number,[9]; [16],1.12
same,fold change,[10]; [17],0.959 (inactive)
same,fold change,[10]; [18],0.849
same,cell count,[10]; [19],9430
same,cell count,[10]; [20],9840
same,remaining NAD,[11],10 nM (inactive)
CC(=O)N[C@@H](CCC(N)=O)C(=O)O,nuclear beta-catenin stimulation,[1]; at 10 µM,-2.5% (inactive)
same,nuclear beta-catenin stimulation,"[1]; stimulation, at 2 µM",0.1%
same,insulin secretion stimulation,[2],2.8% (inactive)
same,viability decrease,[3],-2.5% (inactive)
same,tube area decrease,[4],12.1% (inactive)
same,GLP1 secretion stimulation,[5],-3.6% (inactive)
same,inhibition of viability,[6],0.7% (inactive)
same,viability decrease (inhibition),[7],9.6% (inactive)
same,viability decrease (inhibition),[8],-3.7% (inactive)
same,red/green cell ratio (normalised),[9],0.96 (inactive)
same,normalised cell number,[9]; [15],0.97
same,normalised cell number,[9]; [16],0.93
same,fold change,[10]; [17],0.922 (inactive)
same,fold change,[10]; [18],0.675
same,cell count,[10]; [19],8950
same,cell count,[10]; [20],9710
same,remaining NAD,[11],10 nM (inactive)
CC(C)(C)NCC(O)COc1cccc2c1CCC(=O)N2 (configuration not stated),survival,[12],7.75 (inactive)
same,parasite load remaining,[13],126% (inactive) and 79.2% (inactive)
same,viability,[13],105% and 76.8%
same,nuclear beta-catenin stimulation,[1]; at 10 µM,0.7% (inactive)
same,nuclear beta-catenin stimulation,"[1]; stimulation, at 2 µM",1.8%
same,insulin secretion stimulation,[2],1.4% (inactive)
same,viability decrease,[3],-25.9% (inactive)
same,tube area decrease,[4],-2.9% (inactive)
same,GLP1 secretion stimulation,[5],1.2% (inactive)
same,inhibition of viability,[6],-1.83% (inactive)
same,viability decrease (inhibition),[7],-26.6% (inactive)
same,viability decrease (inhibition),[8],-8.8% (inactive)
same,red/green cell ratio (normalised),[9],1.13 (inactive)
same,normalised cell number,[9]; [15],1.2
same,normalised cell number,[9]; [16],1.36
same,fold change,[10]; [17],0.805 (inactive) and 0.903 (inactive)
same,fold change,[10]; [18],0.997 and 0.693
same,cell count,[10]; [19],8680 and 7910
same,cell count,[10]; [20],10800 and 8760
same,z-score,[14]; [21],-0.229 (inactive) and 0.6 (inactive)
same,z-score,[14]; [22],-0.22 and -0.0871
same,remaining NAD,[11],10 nM (inactive)
CNC(=O)c1c(I)c(NC(C)=O)c(I)c(C(=O)O)c1I,nuclear beta-catenin stimulation,[1]; at 10 µM,0.7% (inactive)
same,nuclear beta-catenin stimulation,"[1]; stimulation, at 2 µM",0.8%
same,insulin secretion stimulation,[2],0.9% (inactive)
same,viability decrease,[3],-4.1% (inactive)
same,tube area decrease,[4],4.3% (inactive)
same,GLP1 secretion stimulation,[5],0.4% (inactive)
same,inhibition of viability,[6],13.4% (inactive)
same,viability decrease (inhibition),[7],0.4% (inactive)
same,viability decrease (inhibition),[8],-2.95% (inactive)
same,red/green cell ratio (normalised),[9],0.78 (inactive)
same,normalised cell number,[9]; [15],1.25
same,normalised cell number,[9]; [16],0.97
same,fold change,[10]; [17],0.982 (inactive)
same,fold change,[10]; [18],0.852
same,cell count,[10]; [19],9390
same,cell count,[10]; [20],9560
same,remaining NAD,[11],10 nM (inactive)
CN1C(=O)CC(C)(c2ccccc2)C1=O (configuration not stated),nuclear beta-catenin stimulation,[1]; at 10 µM,2.5% (inactive)
same,nuclear beta-catenin stimulation,"[1]; stimulation, at 2 µM",2%
same,insulin secretion stimulation,[2],-0.7% (inactive)
same,viability decrease,[3],-2.5% (inactive)
same,tube area decrease,[4],-16.2% (inactive)
same,GLP1 secretion stimulation,[5],2.6% (inactive)
same,inhibition of viability,[6],8.7% (inactive)
same,viability decrease (inhibition),[7],19.6% (inactive)
same,viability decrease (inhibition),[8],-5.25% (inactive)
same,red/green cell ratio (normalised),[9],1.03 (inactive)
same,normalised cell number,[9]; [15],0.99
same,normalised cell number,[9]; [16],1.02
same,fold change,[10]; [17],0.901 (inactive)
same,fold change,[10]; [18],0.963
same,cell count,[10]; [19],8480
same,cell count,[10]; [20],9410
same,remaining NAD,[11],10 nM (inactive)
NCCc1ccn[nH]1,survival,[12],17.5 (inactive)
same,parasite load remaining,[13],35.3% (inactive) and 97.6% (inactive)
same,viability,[13],49.8% and 93.1%
same,nuclear beta-catenin stimulation,[1]; at 10 µM,1% (inactive)
same,nuclear beta-catenin stimulation,"[1]; stimulation, at 2 µM",0.9%
same,insulin secretion stimulation,[2],-1.5% (inactive)
same,viability decrease,[3],-5% (inactive)
same,tube area decrease,[4],-21.4% (inactive)
same,GLP1 secretion stimulation,[5],1.1% (inactive)
same,inhibition of viability,[6],-8.9% (inactive)
same,viability decrease (inhibition),[7],12.5% (inactive)
same,viability decrease (inhibition),[8],-9.4% (inactive)
same,red/green cell ratio (normalised),[9],0.76 (inactive)
same,normalised cell number,[9]; [15],1.25
same,normalised cell number,[9]; [16],0.95
same,fold change,[10]; [17],0.91 (inactive)
same,fold change,[10]; [18],1.36
same,cell count,[10]; [19],9040
same,cell count,[10]; [20],9920
same,z-score,[14]; [21],0.417 (inactive)
same,z-score,[14]; [22],0.115
same,remaining NAD,[11],10 nM (inactive)
CC(=O)Nc1c(I)c(NC(C)=O)c(I)c(C(=O)O)c1I,parasite load remaining,[13],58.9% (inactive)
same,viability,[13],109%
same,nuclear beta-catenin stimulation,[1]; at 10 µM,1.6% (inactive)
same,nuclear beta-catenin stimulation,"[1]; stimulation, at 2 µM",7.7%
same,insulin secretion stimulation,[2],1.5% (inactive)
same,viability decrease,[3],2.3% (inactive)
same,tube area decrease,[4],-9.3% (inactive)
same,GLP1 secretion stimulation,[5],4.3% (inactive)
same,inhibition of viability,[6],2% (inactive)
same,viability decrease (inhibition),[7],-30.8% (inactive)
same,viability decrease (inhibition),[8],-0.9% (inactive)
same,red/green cell ratio (normalised),[9],1.17 (inactive)
same,normalised cell number,[9]; [15],1.02
same,normalised cell number,[9]; [16],1.19
same,fold change,[10]; [17],0.866 (inactive)
same,fold change,[10]; [18],2.21
same,cell count,[10]; [19],11200
same,cell count,[10]; [20],13000
same,z-score,[14]; [21],0.0135 (inactive)
same,z-score,[14]; [22],0.624
same,remaining NAD,[11],10 nM (inactive)
O=S(=O)(O)CCCS(=O)(=O)O,nuclear beta-catenin stimulation,[1]; at 10 µM,-2.1% (inactive)
same,nuclear beta-catenin stimulation,"[1]; stimulation, at 2 µM",-0.3%
same,insulin secretion stimulation,[2],2.9% (inactive)
same,viability decrease,[3],-15.7% (inactive)
same,tube area decrease,[4],-1.1% (inactive)
same,GLP1 secretion stimulation,[5],-2.7% (inactive)
same,inhibition of viability,[6],-1.7% (inactive)
same,viability decrease (inhibition),[7],-9.3% (inactive)
same,viability decrease (inhibition),[8],-13.5% (inactive)
same,red/green cell ratio (normalised),[9],0.74 (inactive)
same,normalised cell number,[9]; [15],1.27
same,normalised cell number,[9]; [16],0.94
same,fold change,[10]; [17],0.939 (inactive)
same,fold change,[10]; [18],1.14
same,cell count,[10]; [19],9300
same,cell count,[10]; [20],9900
same,remaining NAD,[11],10 nM (inactive)
CC(O)C(=O)O (configuration not stated),nuclear beta-catenin stimulation,[1]; at 10 µM,2.5% (inactive)
same,nuclear beta-catenin stimulation,"[1]; stimulation, at 2 µM",3%
same,insulin secretion stimulation,[2],-0.6% (inactive)
same,viability decrease,[3],-5.3% (inactive)
same,tube area decrease,[4],8.4% (inactive)
same,GLP1 secretion stimulation,[5],3.4% (inactive)
same,inhibition of viability,[6],2.73% (inactive)
same,viability decrease (inhibition),[7],-11.7% (inactive)
same,viability decrease (inhibition),[8],-8.5% (inactive)
same,red/green cell ratio (normalised),[9],1.08 (inactive)
same,normalised cell number,[9]; [15],1.05
same,normalised cell number,[9]; [16],1.14
same,fold change,[10]; [17],0.885 (inactive)
same,fold change,[10]; [18],0.852
same,cell count,[10]; [19],8900
same,cell count,[10]; [20],10100
same,remaining NAD,[11],10 nM (inactive)
